# Source: PubChem BioAssay
# Rows were chosen to be rich in hits. Some 4.8% of all compounds tested hit in one or more screens of this group.
# USP2a block = qHTS Assay for Inhibitors of Ubiquitin-specific Protease USP2a Using CHOP2 as the Reporter; Potency, µM (series often up to 38.3 µM), inactives show at the highest dose activity change, negative = inhibition, hits mostly inhibitors; USP2 core, Ub-CHOP2 coupled fluorogenic reporter, 485/531; Ubiquitin carboxyl-terminal hydrolase 2 (Homo sapiens), O75604; AID 463254, 2010; 330,000 compounds, 0.01% hits;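 also: potency is read from the fitted curve at half-maximal effect; plate controls were DMSO wells for no effect and full inhibition by NEM control for full effect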
#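 Cell-free coupled assay: 10nM USP2 core preincubated 30min RT with compound in Tris-HCl pH 8.0/CaCl2/CHAPS buffer, then 25nM Ub-CHOP2 and 25nM reporter substrate; fluorescence (Ex 485/Em 531) read after 60min RT, normalized to NEM inhibition, concentration-response curves fitted.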
# S2 tox = Viability Counterscreen for Primary qHTS for Inhibitors of ATXN expression. 400,000 compounds, 0.49% hits. AID 651635, 2014. Potency, µM (doses to about 56.7 µM), usual class: cytotoxic. S2 cells (HEK-293 line with an ATXN2-luciferase reporter) viability, CellTiter-Fluor protease fluorescence, 24 h; also: potency is read from the fitted curve at half-maximal effect; nearly all actives have a fitted effect of over 40% in size
# USP1-UAF1 inh = Inhibitors of USP1/UAF1: Primary Screen. recombinant USP1/UAF1, Ub-Rhodamine cleavage fluorescence. Potency, µM (titrated, usually from 57.1 µM), inactives show at the top dose activity change, negative = inhibition, usual class: inhibitors. 390,000 compounds, 0.23% hits. AID 743255, 2014; also: potency is read from the fitted curve at half-maximal effect; % is scaled to controls: 0 for no effect and ±100 for the full control effect; nearly all actives have a fitted effect of over 60% in size
# Target sequence (O94782 whole entry, looked up): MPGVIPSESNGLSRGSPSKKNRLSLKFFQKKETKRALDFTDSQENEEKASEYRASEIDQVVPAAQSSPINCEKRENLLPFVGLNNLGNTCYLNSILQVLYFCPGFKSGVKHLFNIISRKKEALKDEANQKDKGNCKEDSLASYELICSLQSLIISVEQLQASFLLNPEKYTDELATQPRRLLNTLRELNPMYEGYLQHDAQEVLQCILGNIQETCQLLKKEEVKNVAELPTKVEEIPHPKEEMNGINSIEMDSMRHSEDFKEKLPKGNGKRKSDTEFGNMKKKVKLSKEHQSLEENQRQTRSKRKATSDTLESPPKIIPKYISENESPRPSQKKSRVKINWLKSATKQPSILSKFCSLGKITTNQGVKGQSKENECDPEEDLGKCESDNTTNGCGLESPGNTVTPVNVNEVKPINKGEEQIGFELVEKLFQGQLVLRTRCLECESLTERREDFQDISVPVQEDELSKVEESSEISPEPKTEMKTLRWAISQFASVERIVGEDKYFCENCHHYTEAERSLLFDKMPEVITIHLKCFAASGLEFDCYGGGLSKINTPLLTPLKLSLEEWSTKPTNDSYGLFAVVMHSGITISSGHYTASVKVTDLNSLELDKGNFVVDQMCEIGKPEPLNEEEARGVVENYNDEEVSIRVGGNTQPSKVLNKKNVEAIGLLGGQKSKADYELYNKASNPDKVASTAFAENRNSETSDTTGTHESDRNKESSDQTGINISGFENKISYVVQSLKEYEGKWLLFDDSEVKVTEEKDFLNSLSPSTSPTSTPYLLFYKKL
#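 USP1/UAF1 complex (1 nM) preincubated 15 min at room temperature with compound, then Ub-Rho substrate (150 nM final) added. Kinetic fluorescence at 480/540 nm over 6 reads at 60 s intervals; 50 mM HEPES pH 7.8, 0.5 mM EDTA, 0.1 mg/ml BSA, 1 mM TCEP, 0.01% Tween-20.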
# ATXN2 expr inh = Primary qHTS for Inhibitors of ATXN expression; HEK-293 ATXN2-luciferase reporter, luminescence, 24 h; Potency, µM (top dose mostly 57 µM), for the others: at the top dose activity change, negative = inhibition, hits mostly inhibitors; 360,000 compounds, 0.72% hits; AID 1745845, 2022; also: potency is read from the fitted curve at half-maximal effect; % is scaled to controls: 0 for no effect and ±100 for the full control effect; nearly all actives have a fitted effect of over 55% in size
#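 ATXN2-luciferase reporter cells (luciferase flanked by upstream and downstream ATXN2 gene portions) were treated 24 h at 37 °C with compounds at up to 57 uM. SteadyGlo luminescence gave expression; GF-AFC fluorescence gave viability.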
# IL-1B inflam inh = qHTS for Inhibitors of Inflammasome Signaling: IL-1-beta AlphaLISA Primary Screen. activity change, % at 57.5 µM. 360,000 compounds, 4.7% hits. THP-1 LPS/ATP IL-1B secretion, AlphaLISA, 16 h; active compounds read low; in the data active = activity change below about -50%; inconclusive = mostly about -30% to -49%; also: % is scaled to controls: 0 for no effect and ±100 for the full control effect
#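 THP-1 cells pretreated 1 hr with compounds (up to 57.5 uM final), then stimulated with LPS (250 ng/mL final) plus ATP (1.25 mM final); secreted IL-1B measured by AlphaLISA after 16 hr, decreased signal indicating inhibition.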
# Starred values were filed as active, the others as inactive; i = inactive; ? = inconclusive; nt = no result given. Unless noted, calls follow the shape of the dose curve; as a rule, active = well fitted curve in the direction sought with a large enough effect; inconclusive = small, poorly fitted or top-dose-only effect, or another doubt; inactive = no such curve, though single readings can be large; an effect the other way counts as inactive or inconclusive.
SMILES,USP2a block,S2 tox,USP1-UAF1 inh,ATXN2 expr inh,IL-1B inflam inh
CCC(Oc1ccccc1)C(=O)Nc1ncc([N+](=O)[O-])s1 (stereo not drawn),1%,?,-21%,nt,3
Cc1cc(C)cc(N/C(N)=N/c2nc(C)cc(C)n2)c1,0%,i,-10%,-19%,-102*
CC(C)(C)c1cccc(P(=O)(c2ccccc2)c2ccccc2)c1O,2%,i,-19%,40%,-71*
O=[N+]([O-])c1ccccc1Nc1cccc(F)c1,nt,i,-27%,-4%,-18
CC(C)CCNC(=S)Nc1ccc(Br)cc1,1%,i,-7%,33%,-1
NC(=O)c1ccc(NC(=O)c2ccc(COc3ccccc3Br)cc2)cc1,2%,i,-8%,7%,-9
COc1ccc(C(=O)Nc2nc(CC(=O)NCCc3cccc(OC)c3)cs2)cc1,-3%,i,-12%,57%,?
COC(=O)c1ccccc1-c1ccc(/C=N/Nc2nc(N3CCCC3)nc(N3CCCC3)n2)o1,-7%,?,-5%,?,-91*
Cc1cc(=O)n2nc(N3CCC(C(=O)Nc4ccc(Br)c(C)c4)CC3)sc2n1,nt,?,?,-16%,nt
COc1ccc(NC(=O)c2csc3c2CCCCC3)c(OC)c1,0%,i,-23%,-4%,-175*
COc1ccccc1C(=O)N[C@@H]1c2ccccc2C2(CCN(Cc3cnn(C)c3C)CC2)[C@H]1O,nt,i,nt,nt,nt
OCC1(Cc2cccc(C(F)(F)F)c2)CCN(Cc2cc3ccccc3o2)CC1,0%,i,-12%,-22%,-136*
Cc1ccc(-c2nc(NCc3ccco3)c3ccccc3n2)cc1,-1%,i,-17%,nt,5
CCN(CC)c1ccc(N=Nc2ccc(S(=O)(=O)N(C)C)cc2)c(S(=O)(=O)NCC[n+]2ccccc2)c1,nt,i,nt,nt,nt
CCOC(=O)[C@]12CCC=C1N(Cc1ccc3c(c1)OCO3)C(=O)[C@H](CC(=O)NCc1ccc(C)o1)C2,nt,i,nt,2%,0
CC1=NOC(=O)/C1=C\c1ccc(-c2cccc(Cl)c2)o1,2%,?,?,?,-100*
COc1ccc(CCNCCC(c2ccccc2)c2ccccc2)cc1OC,nt,?,-17%,nt,-54*
CCOC(=O)c1nnc(-c2ccccc2)o1,2%,i,-10%,-1%,0
COc1c(Cl)cc2c([nH]c3cnccc32)c1NC(=O)c1cccnc1C,nt,nt,nt,2%,nt
COc1cccc(CNc2ccc([N+](=O)[O-])cc2C)c1,-5%,i,-4%,11%,-1
COc1ccc(/C=C/C(=O)N2CCc3c(cnc(C)c3CNS(=O)(=O)c3cccs3)C2)cc1,nt,i,nt,nt,nt
O=[N+]([O-])c1ccc(N2CCN(C(=S)NC3CCCCC3)CC2)cc1,-9%,i,-2%,-23%,-78*
Cc1cc(/C=N/n2cnnc2)c(C)n1-c1ccc(OCc2ccc(Cl)cc2Cl)cc1,0%,i,-10%,16µM*,-80*
Cc1ncc([N+](=O)[O-])n1S(=O)(=O)c1cc(Br)ccc1Br,4%,i,1%,0%,34
COc1cc(C#Cc2c(-c3cncn3C)n(C)c3ccc(-c4cc(OC)c(OC)c(OC)c4)cc23)cc(OC)c1,-5%,i,-25%,?,-76*
SMILES,USP2a block,S2 tox,USP1-UAF1 inh,ATXN2 expr inh,IL-1B inflam inh
COc1ccc2oc(C(=O)NCc3ccccc3CN3CCCC3)c(C)c2c1,0%,i,0%,nt,-22
COc1cccc(CN(C)C(=O)c2ccc(OCC(=O)Nc3cccc(C(F)(F)F)c3)c(OC)c2)c1,0%,i,?,?,-62*
Cc1cccc(NC(=O)c2c(C)cc(C)nc2SCC(=O)Nc2c(C)cc(C)cc2C)c1,nt,i,-8%,-17%,nt
COc1ccc(NC(=O)c2ccc(-c3ccc([N+](=O)[O-])cc3)o2)cc1OC,2%,?,-9%,-35%,-76*
COc1cc(CNCCc2c[nH]c3ccccc23)ccc1OCc1ccc(F)cc1,-2%,nt,-20%,?,-103*
CCC12CN3CC(CC)(CN(C1)C3c1ccc(OCc3ccccc3)cc1)C2=O (stereo not drawn),nt,i,-1%,1%,nt
Cc1ccccc1-c1ccc(CN2CCc3nnc(C(NS(C)(=O)=O)C(C)C)n3CC2)cc1 (stereo not drawn),nt,i,nt,nt,nt
CN1/C(=C\C=O)C(C)(C)c2ccccc21,1%,i,0%,-27%,57
N#Cc1cccc(NC(=O)COC(=O)Cn2nc(-c3ccccc3)oc2=O)c1,1%,i,2%,nt,0
OC(c1ccc(Cl)cc1)c1ncc(-c2ccccc2F)[nH]1 (stereo not drawn),nt,i,nt,33%,9
O=C(CCCCn1c(=O)c2ccccc2n(Cc2cccc(F)c2)c1=O)NCCc1ccccc1,nt,i,-3%,4%,nt
Cc1ccc(C(=O)OCC(=O)NC(=O)NCc2ccccc2)cc1C,2%,i,-20%,8%,8
Cc1cccc2c1-c1sc(C(=O)Nc3ccccc3N3CCN(C)CC3)cc1CO2,-3%,?,-10%,28µM*,-93*
CC(C)c1cccc(C(C)C)c1NC(=O)CNCC(O)c1ccccc1 (stereo not drawn),-1%,i,-17%,6%,-27
Cc1cc(C)c(S(=O)(=O)NCC(c2ccc(N(C)C)cc2)N2CCc3ccccc32)c(C)c1 (stereo not drawn),nt,i,-3%,13%,nt
CCCCN(CCCC)Cc1ccc(C(=O)NNC(=O)Nc2ccc(Cl)cc2)o1,-9%,?,-19%,-15%,-57*
COc1ccc(Cl)c2c1[nH]c1nc(SCc3cccnc3)nnc12,4%,i,-17%,1%,23
COc1ccccc1Cc1c(-c2ccc(OC)c(OC)c2)nc2c(Cl)cc(C(F)(F)F)cn12,nt,i,nt,33%,-20
O=C(Nc1cccc(F)c1)Nc1cccc(Cl)c1,1%,i,-6%,-32%,-88*
CC(=O)c1sc(NC(=O)CCS(=O)(=O)c2ccc(F)cc2)nc1C,nt,?,3%,nt,-94*
Cc1csc(C(C)N(C)C(=O)c2cnn(-c3nccc(-c4cc(C)sc4C)n3)c2C)n1 (stereo not drawn),nt,i,nt,nt,nt
CC(=O)c1c(C)[nH]c(C(=O)Nc2nc(-c3ccc(Cl)cc3)cs2)c1C,1%,i,-8%,?,6
